# Assays:
# Test in all cases: DAPPL (digital affinity profiling via proximity ligation, sequencing); 10 mM Tris-HCl pH 7.5, 50 mM NaCl, 1 mM DTT, 4% glycerol, room temperature, 30 min; GST-TFs on glutathione beads, 16-mer random dsDNA library, 0.1% formaldehyde crosslink after washing; high values mean tight binding
# Settings in all cases: protein: recombinant; tags: N-terminal GST; dsDNA, one strand shown
# [1] = biological target: T1, ELK1 (Homo sapiens, UniProt P19419 1-428)
# T1 sequence: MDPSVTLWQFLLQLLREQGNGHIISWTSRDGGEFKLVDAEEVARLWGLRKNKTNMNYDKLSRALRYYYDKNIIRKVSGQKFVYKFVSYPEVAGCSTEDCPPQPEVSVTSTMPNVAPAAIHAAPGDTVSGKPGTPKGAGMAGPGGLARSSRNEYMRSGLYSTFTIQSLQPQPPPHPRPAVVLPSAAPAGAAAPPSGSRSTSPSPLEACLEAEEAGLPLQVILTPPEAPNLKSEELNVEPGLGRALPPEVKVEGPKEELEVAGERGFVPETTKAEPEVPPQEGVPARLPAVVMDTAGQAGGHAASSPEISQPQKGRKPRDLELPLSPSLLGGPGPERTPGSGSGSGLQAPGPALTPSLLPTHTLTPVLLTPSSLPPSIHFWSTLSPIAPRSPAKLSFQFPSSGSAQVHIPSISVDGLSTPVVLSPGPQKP
# Method in brief: (§1)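 Yeast served to express human transcription factors as GST fusions, which were then captured on glutathione beads and labelled with DNA barcodes. Pooled with a tag-only sample, they were incubated with 200 nmole of a 16-mer random double-stranded DNA library for 30 min at room temperature in Tris/NaCl/DTT/glycerol buffer, washed, crosslinked with 0.1% formaldehyde, ligated by proximity, amplified by PCR and sequenced. Dividing each hexamer's read frequency for a factor by its frequency for the tag-only sample gives the binding signal.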
# [2] = biological target: T2, GABPA (Homo sapiens, UniProt Q06546 1-454)
# T2 sequence: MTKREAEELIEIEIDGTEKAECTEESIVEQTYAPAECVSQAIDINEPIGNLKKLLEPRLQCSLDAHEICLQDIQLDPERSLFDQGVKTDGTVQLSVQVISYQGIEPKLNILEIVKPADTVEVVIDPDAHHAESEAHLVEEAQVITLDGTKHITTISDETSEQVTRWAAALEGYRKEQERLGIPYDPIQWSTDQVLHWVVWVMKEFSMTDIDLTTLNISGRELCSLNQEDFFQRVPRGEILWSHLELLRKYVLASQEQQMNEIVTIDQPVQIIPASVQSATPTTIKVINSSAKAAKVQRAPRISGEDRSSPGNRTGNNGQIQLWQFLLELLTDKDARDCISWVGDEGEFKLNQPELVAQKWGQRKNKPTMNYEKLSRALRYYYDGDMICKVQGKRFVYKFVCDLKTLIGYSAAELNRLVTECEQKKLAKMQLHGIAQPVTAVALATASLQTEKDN
# Method in brief: as §1
# [3] = biological target: T3, ERG (Homo sapiens, UniProt P11308 1-479)
# T3 sequence: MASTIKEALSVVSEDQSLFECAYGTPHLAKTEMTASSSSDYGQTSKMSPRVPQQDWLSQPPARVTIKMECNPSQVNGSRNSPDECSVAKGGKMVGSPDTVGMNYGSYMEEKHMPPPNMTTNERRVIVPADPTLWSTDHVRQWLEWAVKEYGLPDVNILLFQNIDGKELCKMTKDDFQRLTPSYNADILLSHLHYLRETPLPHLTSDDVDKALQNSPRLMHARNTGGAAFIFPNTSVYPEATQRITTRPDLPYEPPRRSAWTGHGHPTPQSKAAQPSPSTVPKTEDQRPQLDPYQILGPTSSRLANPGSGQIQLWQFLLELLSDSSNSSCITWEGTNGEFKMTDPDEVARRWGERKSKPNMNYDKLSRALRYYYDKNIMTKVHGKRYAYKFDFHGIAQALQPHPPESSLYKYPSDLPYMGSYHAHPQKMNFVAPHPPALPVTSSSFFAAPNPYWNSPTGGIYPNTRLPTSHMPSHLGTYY
# Method in brief: as §1
# [4] = biological target: ELF1 (Homo sapiens, UniProt P32519 1-619)
# Method in brief: as §1
# [5] = biological target: T4, EHF (Homo sapiens, UniProt Q9NZC4 1-300)
# T4 sequence: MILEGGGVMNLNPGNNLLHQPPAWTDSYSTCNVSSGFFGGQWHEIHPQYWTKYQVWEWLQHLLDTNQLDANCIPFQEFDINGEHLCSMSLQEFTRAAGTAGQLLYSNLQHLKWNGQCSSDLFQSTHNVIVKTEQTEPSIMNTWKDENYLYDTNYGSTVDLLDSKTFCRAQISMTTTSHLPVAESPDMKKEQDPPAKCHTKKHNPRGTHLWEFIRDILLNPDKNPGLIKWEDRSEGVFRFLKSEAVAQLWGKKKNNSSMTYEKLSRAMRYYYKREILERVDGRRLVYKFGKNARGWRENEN
# Method in brief: as §1
# [6] = biological target: SPIB (Homo sapiens, UniProt Q01892 1-262)
# Method in brief: as §1
# [7] = biological target: T5, FEV (Homo sapiens, UniProt Q99581 1-238)
# T5 sequence: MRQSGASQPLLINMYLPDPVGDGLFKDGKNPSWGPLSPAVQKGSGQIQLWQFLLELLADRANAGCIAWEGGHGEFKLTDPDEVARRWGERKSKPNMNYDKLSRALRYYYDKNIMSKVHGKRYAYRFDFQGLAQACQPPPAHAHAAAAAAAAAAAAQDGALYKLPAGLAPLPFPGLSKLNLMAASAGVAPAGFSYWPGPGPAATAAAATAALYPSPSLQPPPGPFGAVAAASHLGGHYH
# Method in brief: as §1
# [8] = biological target: ETV5 (Homo sapiens, UniProt P41161 1-510)
# Method in brief: as §1
# [9] = biological target: ELF4 (Homo sapiens, UniProt Q99607 1-663)
# Method in brief: as §1
# [10] = biological target: T6, ELK4 (Homo sapiens, UniProt P28324-2 1-405)
# T6 sequence: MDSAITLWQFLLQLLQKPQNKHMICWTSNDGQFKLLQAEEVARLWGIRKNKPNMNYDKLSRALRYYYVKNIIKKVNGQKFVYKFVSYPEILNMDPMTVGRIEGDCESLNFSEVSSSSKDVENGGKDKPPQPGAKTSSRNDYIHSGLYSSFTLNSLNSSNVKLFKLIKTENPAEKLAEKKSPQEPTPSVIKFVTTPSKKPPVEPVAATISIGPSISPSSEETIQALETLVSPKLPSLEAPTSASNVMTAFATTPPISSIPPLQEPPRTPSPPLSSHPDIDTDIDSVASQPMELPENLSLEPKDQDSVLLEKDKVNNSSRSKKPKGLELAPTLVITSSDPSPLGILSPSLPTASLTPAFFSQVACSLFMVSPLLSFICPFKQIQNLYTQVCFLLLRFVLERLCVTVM
# Method in brief: as §1
# [11] = biological target: T7, ETV2 (Homo sapiens, UniProt O00321 1-342)
# T7 sequence: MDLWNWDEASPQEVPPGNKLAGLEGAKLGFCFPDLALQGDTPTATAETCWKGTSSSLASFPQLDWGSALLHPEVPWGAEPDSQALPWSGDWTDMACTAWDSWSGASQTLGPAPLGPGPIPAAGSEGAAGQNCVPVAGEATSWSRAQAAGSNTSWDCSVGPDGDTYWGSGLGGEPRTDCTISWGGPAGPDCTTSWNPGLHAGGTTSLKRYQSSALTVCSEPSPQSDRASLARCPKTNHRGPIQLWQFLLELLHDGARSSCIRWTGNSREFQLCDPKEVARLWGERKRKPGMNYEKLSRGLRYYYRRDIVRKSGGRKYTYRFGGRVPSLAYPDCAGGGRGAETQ
# Method in brief: as §1
# [12] = biological target: T8, ELF3 (Homo sapiens, UniProt P78545 1-371)
# T8 sequence: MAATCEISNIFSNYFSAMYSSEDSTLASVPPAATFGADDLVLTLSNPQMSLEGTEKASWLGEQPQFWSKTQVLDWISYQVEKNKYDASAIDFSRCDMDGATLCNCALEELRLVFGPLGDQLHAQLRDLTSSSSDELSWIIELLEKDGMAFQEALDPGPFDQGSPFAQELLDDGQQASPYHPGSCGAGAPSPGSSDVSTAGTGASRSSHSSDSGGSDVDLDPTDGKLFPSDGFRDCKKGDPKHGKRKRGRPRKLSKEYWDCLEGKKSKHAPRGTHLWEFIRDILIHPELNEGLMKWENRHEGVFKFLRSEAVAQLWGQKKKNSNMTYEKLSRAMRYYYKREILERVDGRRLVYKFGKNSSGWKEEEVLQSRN
# Method in brief: as §1
# [13] = biological target: ETV1 (Homo sapiens, UniProt P50549 1-477)
# Method in brief: as §1
# [14] = biological target: T9, ERF (Homo sapiens, UniProt P50548 1-548)
# T9 sequence: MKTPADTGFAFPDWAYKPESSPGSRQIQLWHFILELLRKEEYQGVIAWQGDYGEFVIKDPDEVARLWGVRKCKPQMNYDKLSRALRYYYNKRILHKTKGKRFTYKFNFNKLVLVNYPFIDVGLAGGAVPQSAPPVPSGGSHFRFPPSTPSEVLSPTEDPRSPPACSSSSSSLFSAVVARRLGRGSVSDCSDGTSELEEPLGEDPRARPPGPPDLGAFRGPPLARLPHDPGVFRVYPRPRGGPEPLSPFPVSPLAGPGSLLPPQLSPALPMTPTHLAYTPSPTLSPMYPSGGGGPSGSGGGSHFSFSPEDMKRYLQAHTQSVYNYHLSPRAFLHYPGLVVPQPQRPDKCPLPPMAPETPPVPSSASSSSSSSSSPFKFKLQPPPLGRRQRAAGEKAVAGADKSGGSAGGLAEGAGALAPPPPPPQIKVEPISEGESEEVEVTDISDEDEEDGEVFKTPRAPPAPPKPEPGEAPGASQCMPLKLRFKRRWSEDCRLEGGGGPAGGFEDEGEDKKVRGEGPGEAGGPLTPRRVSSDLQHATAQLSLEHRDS
# Method in brief: as §1
# [15] = biological target: T10, ETV3L (Homo sapiens, UniProt Q6ZN32 1-361)
# T10 sequence: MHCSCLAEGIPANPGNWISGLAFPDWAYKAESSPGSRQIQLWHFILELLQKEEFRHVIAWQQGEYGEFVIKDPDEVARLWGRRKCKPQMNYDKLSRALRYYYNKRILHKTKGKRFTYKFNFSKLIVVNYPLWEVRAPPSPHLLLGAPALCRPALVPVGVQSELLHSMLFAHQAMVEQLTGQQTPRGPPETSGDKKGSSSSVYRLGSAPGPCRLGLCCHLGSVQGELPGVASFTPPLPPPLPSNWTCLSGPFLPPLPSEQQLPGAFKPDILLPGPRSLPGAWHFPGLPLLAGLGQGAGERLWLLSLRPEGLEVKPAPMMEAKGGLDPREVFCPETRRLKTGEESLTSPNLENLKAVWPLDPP
# Method in brief: as §1
# [16] = biological target: T11, ETS2 (Homo sapiens, UniProt P15036 1-469)
# T11 sequence: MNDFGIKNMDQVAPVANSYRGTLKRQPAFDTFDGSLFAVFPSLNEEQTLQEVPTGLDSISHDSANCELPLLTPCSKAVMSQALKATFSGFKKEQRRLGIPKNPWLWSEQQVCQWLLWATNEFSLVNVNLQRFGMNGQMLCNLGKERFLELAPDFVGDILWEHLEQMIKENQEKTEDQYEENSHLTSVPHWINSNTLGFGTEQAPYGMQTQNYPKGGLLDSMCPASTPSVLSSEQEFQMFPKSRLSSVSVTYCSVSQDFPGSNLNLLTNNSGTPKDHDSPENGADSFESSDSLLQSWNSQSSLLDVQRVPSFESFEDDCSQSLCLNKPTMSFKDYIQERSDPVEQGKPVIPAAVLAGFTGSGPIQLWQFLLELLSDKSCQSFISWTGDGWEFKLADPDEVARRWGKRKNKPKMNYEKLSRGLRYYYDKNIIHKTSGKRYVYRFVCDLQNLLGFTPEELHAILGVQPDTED
# Method in brief: as §1
# [17] = biological target: T12, ETV7 (Homo sapiens, UniProt Q9Y603 1-341)
# T12 sequence: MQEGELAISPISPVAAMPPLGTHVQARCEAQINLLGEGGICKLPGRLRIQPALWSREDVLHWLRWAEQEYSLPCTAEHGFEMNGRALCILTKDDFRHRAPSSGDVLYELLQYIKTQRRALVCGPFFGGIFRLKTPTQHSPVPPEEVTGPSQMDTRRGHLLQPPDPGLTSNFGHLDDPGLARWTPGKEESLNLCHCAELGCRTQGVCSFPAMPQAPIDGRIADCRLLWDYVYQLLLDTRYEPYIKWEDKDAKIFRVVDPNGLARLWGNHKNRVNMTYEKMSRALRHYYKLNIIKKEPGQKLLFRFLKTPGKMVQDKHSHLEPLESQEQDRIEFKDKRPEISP
# Method in brief: as §1
# [18] = biological target: T13, ETV3 (Homo sapiens, UniProt P41162-2 1-143)
# T13 sequence: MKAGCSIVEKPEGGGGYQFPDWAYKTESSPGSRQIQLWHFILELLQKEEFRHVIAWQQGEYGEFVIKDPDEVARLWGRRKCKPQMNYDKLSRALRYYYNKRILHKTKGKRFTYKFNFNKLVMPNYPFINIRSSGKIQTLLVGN
# Method in brief: as §1
# [19] = biological target: ETV6 (Homo sapiens, UniProt P41212 1-452)
# Method in brief: as §1
# Chain of ELF4 (Q99607 whole entry): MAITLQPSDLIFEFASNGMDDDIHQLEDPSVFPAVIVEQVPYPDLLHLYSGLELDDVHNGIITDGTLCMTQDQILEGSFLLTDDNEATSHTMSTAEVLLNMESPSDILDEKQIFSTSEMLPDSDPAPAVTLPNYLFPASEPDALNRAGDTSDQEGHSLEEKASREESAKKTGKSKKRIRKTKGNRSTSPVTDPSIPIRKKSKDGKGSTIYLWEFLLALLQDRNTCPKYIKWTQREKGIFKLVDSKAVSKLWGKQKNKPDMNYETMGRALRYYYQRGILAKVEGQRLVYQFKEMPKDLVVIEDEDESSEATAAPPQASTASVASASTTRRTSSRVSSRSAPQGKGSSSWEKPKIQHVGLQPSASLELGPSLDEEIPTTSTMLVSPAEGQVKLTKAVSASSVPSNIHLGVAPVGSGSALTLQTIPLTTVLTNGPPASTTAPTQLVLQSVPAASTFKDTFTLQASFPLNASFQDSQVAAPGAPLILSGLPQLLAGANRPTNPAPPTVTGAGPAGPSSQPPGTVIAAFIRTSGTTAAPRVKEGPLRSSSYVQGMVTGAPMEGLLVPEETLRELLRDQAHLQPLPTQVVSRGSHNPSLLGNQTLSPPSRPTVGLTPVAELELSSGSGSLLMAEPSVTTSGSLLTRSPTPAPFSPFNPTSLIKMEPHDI
# Chain of ETV5 (P41161 whole entry): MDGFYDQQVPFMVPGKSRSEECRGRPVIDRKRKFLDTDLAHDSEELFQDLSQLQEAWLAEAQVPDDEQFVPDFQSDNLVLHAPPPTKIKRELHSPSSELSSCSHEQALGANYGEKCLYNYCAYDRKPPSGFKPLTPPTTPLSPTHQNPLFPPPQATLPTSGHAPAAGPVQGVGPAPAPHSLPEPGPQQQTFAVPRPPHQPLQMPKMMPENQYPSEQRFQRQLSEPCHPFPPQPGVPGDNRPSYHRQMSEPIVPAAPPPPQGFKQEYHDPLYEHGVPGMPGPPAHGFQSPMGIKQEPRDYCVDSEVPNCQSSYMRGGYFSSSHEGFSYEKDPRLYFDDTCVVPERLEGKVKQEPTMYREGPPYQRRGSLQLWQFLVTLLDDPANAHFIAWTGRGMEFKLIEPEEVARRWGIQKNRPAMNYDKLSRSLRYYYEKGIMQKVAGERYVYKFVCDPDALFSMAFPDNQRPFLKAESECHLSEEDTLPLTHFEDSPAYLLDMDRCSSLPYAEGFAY
# Chain of ETV6 (P41212 whole entry): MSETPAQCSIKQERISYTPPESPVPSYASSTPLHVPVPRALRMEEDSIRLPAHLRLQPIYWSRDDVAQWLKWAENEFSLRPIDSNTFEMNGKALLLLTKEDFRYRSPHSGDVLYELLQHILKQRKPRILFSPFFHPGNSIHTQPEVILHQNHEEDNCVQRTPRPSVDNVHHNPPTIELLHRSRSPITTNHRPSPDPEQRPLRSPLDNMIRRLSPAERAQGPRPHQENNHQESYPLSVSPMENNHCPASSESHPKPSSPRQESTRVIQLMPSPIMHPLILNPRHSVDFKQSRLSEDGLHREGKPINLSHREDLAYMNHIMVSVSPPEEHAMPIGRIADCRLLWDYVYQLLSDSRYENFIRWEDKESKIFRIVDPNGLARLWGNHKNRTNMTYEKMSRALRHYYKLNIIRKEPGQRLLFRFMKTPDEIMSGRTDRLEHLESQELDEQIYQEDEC
# Chain of ELF1 (P32519 whole entry): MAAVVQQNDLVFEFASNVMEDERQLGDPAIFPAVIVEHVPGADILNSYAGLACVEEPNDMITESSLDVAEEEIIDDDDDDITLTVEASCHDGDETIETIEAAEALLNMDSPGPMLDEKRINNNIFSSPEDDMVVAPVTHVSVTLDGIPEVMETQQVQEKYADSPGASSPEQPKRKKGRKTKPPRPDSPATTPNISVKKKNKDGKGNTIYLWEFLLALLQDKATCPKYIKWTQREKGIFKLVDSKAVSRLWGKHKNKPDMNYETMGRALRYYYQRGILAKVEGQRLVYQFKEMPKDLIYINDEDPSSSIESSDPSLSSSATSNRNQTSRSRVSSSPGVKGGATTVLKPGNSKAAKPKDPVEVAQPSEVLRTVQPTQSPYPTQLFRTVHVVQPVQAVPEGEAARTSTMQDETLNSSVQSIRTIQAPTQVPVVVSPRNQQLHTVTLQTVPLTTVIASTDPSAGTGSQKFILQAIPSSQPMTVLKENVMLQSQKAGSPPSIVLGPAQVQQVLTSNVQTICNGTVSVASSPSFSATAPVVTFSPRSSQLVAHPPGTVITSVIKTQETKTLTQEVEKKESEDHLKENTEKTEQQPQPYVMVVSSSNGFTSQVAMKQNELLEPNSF
# Chain of SPIB (Q01892 whole entry): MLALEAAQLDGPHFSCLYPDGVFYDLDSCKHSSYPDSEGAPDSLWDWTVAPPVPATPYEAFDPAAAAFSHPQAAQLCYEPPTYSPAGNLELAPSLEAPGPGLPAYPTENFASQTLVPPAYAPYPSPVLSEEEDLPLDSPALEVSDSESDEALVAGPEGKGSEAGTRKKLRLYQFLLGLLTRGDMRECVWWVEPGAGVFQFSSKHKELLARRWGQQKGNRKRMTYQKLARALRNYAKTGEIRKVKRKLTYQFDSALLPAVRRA
# Chain of ETV1 (P50549 whole entry): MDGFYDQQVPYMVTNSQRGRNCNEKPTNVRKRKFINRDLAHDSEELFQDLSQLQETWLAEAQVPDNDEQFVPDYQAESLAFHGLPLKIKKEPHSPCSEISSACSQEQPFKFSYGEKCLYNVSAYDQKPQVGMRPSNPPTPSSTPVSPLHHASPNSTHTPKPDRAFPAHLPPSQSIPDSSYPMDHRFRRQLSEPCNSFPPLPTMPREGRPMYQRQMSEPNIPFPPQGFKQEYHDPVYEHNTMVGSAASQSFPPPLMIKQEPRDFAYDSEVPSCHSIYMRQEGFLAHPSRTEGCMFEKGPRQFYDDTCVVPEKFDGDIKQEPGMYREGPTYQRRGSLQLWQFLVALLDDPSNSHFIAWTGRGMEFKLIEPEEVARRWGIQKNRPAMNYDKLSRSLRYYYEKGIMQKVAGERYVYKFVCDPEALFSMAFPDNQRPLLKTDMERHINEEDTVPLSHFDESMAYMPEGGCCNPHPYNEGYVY
sequence,measurement,setting,value
TGGCCG,binding signal,[1],"1.19 fold enrichment (6-mer frequency, TF over GST control)"
same,binding signal,[2],"1.15 fold enrichment (6-mer frequency, TF over GST control)"
same,binding signal,[3],"1.19 fold enrichment (6-mer frequency, TF over GST control)"
same,binding signal,[4],"1.08 fold enrichment (6-mer frequency, TF over GST control)"
same,binding signal,[5],"1.02 fold enrichment (6-mer frequency, TF over GST control)"
same,binding signal,[6],"1.17 fold enrichment (6-mer frequency, TF over GST control)"
same,binding signal,[7],"1.22 fold enrichment (6-mer frequency, TF over GST control)"
same,binding signal,[8],"1.17 fold enrichment (6-mer frequency, TF over GST control)"
same,binding signal,[9],"1.08 fold enrichment (6-mer frequency, TF over GST control)"
same,binding signal,[10],"1.06 fold enrichment (6-mer frequency, TF over GST control)"
same,binding signal,[11],"1.04 fold enrichment (6-mer frequency, TF over GST control)"
same,binding signal,[12],"1.14 fold enrichment (6-mer frequency, TF over GST control)"
same,binding signal,[13],"1.04 fold enrichment (6-mer frequency, TF over GST control)"
same,binding signal,[14],"1.05 fold enrichment (6-mer frequency, TF over GST control)"
same,binding signal,[15],"1.07 fold enrichment (6-mer frequency, TF over GST control)"
same,binding signal,[16],"1.06 fold enrichment (6-mer frequency, TF over GST control)"
same,binding signal,[17],"1.06 fold enrichment (6-mer frequency, TF over GST control)"
same,binding signal,[18],"1.11 fold enrichment (6-mer frequency, TF over GST control)"
same,binding signal,[19],"1.11 fold enrichment (6-mer frequency, TF over GST control)"

# From publication PMC7862700, “An all-to-all approach to the identification of sequence-specific readers for epigenetic DNA modifications on cytosine”
